Of roughly 7,900 targets only a part is listed; those with a hit were picked by preference. About 0.6% of all pairs of compound and target were hits.
What was measured:
Assay in all cases: log2 fold change, soluble protein after heating vs DMSO (PISA); higher = thermal stabilisation; K562 cells, 10 uM, 30 min; active = over 0.2 and 3.5 SD of the protein, either way, in both replicates (recomputed)
saracatinib = compound: CN1CCN(CCOc2cc(OC3CCOCC3)c3c(Nc4c(Cl)ccc5c4OCO5)ncnc3c2)CC1 [saracatinib]
How it was run: (§1)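 For each measurement, 10 μM compound was applied for 30 min to K562 cells at 2×10^6 cells/mL. Aliquots were heated for 3 min across 48°C-58°C, pooled, and extracted in PBS with 0.5% NP-40 at 4°C; the supernatant after 21,000xg for 90 min was soluble protein. This was quantified by TMTpro 16plex LC-MS/MS with channel sums equalised, and thermal stability was reported relative to control samples from duplicates, on a log2 fold-change scale.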

sotrastaurin = compound: CN1CCN(c2nc(C3=C(c4c[nH]c5ccccc45)C(=O)NC3=O)c3ccccc3n2)CC1 [sotrastaurin]
How it was run: as §1

alvocidib = compound: CN1CC[C@H](c2c(O)cc(O)c3c(=O)cc(-c4ccccc4Cl)oc23)[C@H](O)C1 [alvocidib]
How it was run: as §1

Tubastatin A = compound: CN1CCc2c(c3ccccc3n2Cc2ccc(C(=O)NO)cc2)C1 [Tubastatin A]
How it was run: as §1

[1] = compound: CNC(=O)C1=CC=CC=C1NC2=NC(=NC=C2Cl)NC3=C(C=C(C=C3)N4CCOCC4)OC
How it was run: as §1

defactinib = compound: CNC(=O)c1ccc(Nc2ncc(C(F)(F)F)c(NCc3nccnc3N(C)S(C)(=O)=O)n2)cc1 [defactinib]
How it was run: as §1

rucaparib = compound: CNCc1ccc(-c2[nH]c3cc(F)cc4c3c2CCNC4=O)cc1 [rucaparib]
How it was run: as §1

[2] = compound: CNc1nc(-c2ccc3c(N)n[nH]c3c2)cc(N2C[C@@H](C(=O)NC3CCCCC3)CC[C@H]2C)n1
How it was run: as §1

encorafenib = compound: COC(=O)N[C@@H](C)CNc1nccc(-c2cn(C(C)C)nc2-c2cc(Cl)cc(NS(C)(=O)=O)c2F)n1 [encorafenib]
How it was run: as §1

[3] = compound: COC(=O)[C@H](CCSC)NC(=O)C1=C(C=C(C=C1)NC[C@H](CS)N)C2=CC=CC=C2
How it was run: as §1

[4] = compound: COC1=CC=C(C=C1)CN2C=CC3=C2C=C(C=C3)C(=O)NO
How it was run: as §1

filanesib = compound: CON(C)C(=O)N1N=C(c2cc(F)ccc2F)S[C@@]1(CCCN)c1ccccc1 [filanesib]
How it was run: as §1

zotarolimus = compound: CO[C@H]1C[C@@H]2CC[C@@H](C)[C@@](O)(O2)C(=O)C(=O)N2CCCC[C@H]2C(=O)O[C@H]([C@H](C)C[C@@H]2CC[C@H](n3cnnn3)[C@H](OC)C2)CC(=O)[C@H](C)/C=C(\C)[C@@H](O)[C@@H](OC)C(=O)[C@H](C)C[C@H](C)/C=C/C=C/C=C/1C [zotarolimus]
How it was run: as §1

idasanutlin = compound: COc1cc(C(=O)O)ccc1NC(=O)[C@@H]1N[C@@H](CC(C)(C)C)[C@](C#N)(c2ccc(Cl)cc2F)[C@H]1c1cccc(Cl)c1F [idasanutlin]
How it was run: as §1

alisertib = compound: COc1cc(Nc2ncc3c(n2)-c2ccc(Cl)cc2C(c2c(F)cccc2OC)=NC3)ccc1C(=O)O [alisertib]
How it was run: as §1

[5] = compound: COc1cc2nc(-c3cc(F)ccc3O)nc(N[C@@H]3CNC[C@H]3C(C)(C)O)c2cc1OC
How it was run: as §1

gefitinib = compound: COc1cc2ncnc(Nc3ccc(F)c(Cl)c3)c2cc1OCCCN1CCOCC1 [gefitinib]
How it was run: as §1

[6] = compound: COc1cccc2cc(-c3nc([C@H]4CC[C@H](C(=O)O)CC4)n4ncnc(N)c34)[nH]c12
How it was run: as §1

lapatinib = compound: CS(=O)(=O)CCNCc1ccc(-c2ccc3ncnc(Nc4ccc(OCc5cccc(F)c5)c(Cl)c4)c3c2)o1 [lapatinib]
How it was run: as §1

pictilisib = compound: CS(=O)(=O)N1CCN(Cc2cc3nc(-c4cccc5[nH]ncc45)nc(N4CCOCC4)c3s2)CC1 [pictilisib]
How it was run: as §1

Measured: log2 fold change

NISCH (UniProt Q9Y2I1)
Sequence of UniProt Q9Y2I1 (Q9Y2I1 whole entry, looked up): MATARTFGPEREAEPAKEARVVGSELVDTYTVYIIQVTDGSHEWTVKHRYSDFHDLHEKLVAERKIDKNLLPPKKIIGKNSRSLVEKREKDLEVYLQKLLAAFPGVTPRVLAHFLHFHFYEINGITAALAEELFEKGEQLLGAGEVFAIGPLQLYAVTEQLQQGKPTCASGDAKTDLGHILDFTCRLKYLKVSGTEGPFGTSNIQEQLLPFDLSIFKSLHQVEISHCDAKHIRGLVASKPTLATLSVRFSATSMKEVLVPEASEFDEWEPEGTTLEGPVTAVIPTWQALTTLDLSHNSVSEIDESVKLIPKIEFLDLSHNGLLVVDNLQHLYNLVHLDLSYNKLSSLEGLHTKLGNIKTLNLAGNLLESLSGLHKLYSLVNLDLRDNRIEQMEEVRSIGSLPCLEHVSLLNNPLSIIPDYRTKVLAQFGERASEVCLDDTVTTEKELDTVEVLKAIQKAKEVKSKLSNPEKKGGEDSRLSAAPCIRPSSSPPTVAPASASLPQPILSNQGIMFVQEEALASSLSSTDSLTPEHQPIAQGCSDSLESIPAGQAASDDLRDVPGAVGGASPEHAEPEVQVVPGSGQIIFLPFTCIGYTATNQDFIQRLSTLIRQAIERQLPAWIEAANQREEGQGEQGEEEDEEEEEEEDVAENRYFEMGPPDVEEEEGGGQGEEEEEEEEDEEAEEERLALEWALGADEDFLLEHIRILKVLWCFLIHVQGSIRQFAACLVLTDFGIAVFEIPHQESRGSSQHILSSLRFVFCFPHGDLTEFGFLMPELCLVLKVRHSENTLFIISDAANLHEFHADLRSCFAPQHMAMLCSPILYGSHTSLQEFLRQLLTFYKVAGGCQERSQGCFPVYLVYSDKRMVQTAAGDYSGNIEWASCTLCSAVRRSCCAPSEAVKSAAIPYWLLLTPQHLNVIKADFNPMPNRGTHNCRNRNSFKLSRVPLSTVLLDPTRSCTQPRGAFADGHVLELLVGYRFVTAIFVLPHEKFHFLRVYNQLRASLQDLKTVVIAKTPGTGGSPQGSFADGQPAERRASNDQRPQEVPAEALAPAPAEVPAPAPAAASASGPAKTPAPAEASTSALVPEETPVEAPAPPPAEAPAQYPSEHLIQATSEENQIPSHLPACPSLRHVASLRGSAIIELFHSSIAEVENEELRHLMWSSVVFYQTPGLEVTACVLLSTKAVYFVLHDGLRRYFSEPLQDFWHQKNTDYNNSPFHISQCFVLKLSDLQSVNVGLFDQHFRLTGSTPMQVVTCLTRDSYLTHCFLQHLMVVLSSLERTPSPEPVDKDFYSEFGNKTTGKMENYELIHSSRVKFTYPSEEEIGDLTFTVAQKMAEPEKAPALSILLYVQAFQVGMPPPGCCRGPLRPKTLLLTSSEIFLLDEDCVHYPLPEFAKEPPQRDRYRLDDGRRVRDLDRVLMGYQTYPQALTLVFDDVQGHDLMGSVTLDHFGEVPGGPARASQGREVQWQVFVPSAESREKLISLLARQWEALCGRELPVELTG
inactive: saracatinib -0.037 | sotrastaurin -0.066 | alvocidib -0.054 | Tubastatin A -0.022 | [1] -0.141 | defactinib -0.128 | rucaparib -0.041 | [2] -0.072 | encorafenib 0.093 | [3] -0.12 | [4] -0.008 | filanesib -0.029 | zotarolimus -0.022 | idasanutlin -0.015 | alisertib 0.023 | [5] -0.119 | gefitinib -0.014 | [6] 0.106 | lapatinib 0.041 | pictilisib -0.061

NFATC3 (UniProt Q12968)
Sequence of UniProt Q12968 (Q12968 whole entry, looked up): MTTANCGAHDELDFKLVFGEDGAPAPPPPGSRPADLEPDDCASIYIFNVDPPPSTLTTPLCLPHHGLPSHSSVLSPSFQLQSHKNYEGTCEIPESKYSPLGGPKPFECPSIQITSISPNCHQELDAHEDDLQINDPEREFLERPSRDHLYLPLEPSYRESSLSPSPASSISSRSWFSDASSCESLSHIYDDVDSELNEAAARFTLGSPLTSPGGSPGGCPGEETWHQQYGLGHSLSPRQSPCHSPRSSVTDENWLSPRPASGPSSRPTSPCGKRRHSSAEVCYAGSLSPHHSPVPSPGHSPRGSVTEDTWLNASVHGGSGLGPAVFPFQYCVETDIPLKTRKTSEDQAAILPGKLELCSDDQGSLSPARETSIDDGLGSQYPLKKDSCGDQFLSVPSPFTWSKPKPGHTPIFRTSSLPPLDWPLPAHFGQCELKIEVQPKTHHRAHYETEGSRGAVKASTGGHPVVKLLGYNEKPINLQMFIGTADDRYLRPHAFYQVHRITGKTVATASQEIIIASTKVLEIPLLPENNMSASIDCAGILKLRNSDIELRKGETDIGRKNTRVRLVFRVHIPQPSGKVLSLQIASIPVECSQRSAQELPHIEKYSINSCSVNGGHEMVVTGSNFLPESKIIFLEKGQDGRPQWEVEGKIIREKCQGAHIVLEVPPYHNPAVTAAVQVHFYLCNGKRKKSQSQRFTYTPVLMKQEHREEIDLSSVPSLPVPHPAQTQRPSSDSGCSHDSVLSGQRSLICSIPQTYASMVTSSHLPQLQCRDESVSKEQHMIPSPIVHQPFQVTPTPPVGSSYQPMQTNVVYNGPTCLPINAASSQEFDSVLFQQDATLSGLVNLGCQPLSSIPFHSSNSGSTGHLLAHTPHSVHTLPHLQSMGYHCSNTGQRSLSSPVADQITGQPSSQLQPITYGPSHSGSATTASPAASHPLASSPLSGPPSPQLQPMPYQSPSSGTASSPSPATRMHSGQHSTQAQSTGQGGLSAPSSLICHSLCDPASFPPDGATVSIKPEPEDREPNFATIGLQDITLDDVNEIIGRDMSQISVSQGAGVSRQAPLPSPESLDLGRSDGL
inactive: saracatinib -0.003 | alvocidib -0.148 | Tubastatin A 0.058 | [1] -0.103 | defactinib -0.208 | rucaparib 0.281 | encorafenib -0.166 | [3] -0.051 | [4] 0.039 | filanesib 0.056 | zotarolimus -0.109 | idasanutlin -0.009 | alisertib 0.006 | [5] -0.109 | gefitinib 0.048 | [6] -0.002 | lapatinib 0.015 | pictilisib 0.086
active: sotrastaurin -0.451 | [2] -0.539

NEDD4L (UniProt Q96PU5)
inactive: saracatinib -0.014 | sotrastaurin -0.063 | alvocidib -0.121 | Tubastatin A 0.057 | [1] 0.068 | defactinib -0.135 | rucaparib 0.002 | [2] -0.059 | encorafenib 0.03 | [3] -0.023 | [4] -0.027 | filanesib 0.095 | zotarolimus 0.032 | idasanutlin -0.018 | alisertib -0.114 | [5] 0.086 | gefitinib -0.031 | [6] 0.027 | lapatinib -0.025 | pictilisib -0.035

NHLRC2 (UniProt Q8NBF2)
inactive: saracatinib -0.026 | sotrastaurin 0.039 | alvocidib -0.037 | Tubastatin A -0.072 | [1] -0.055 | defactinib -0.039 | rucaparib -0.016 | [2] 0.059 | encorafenib -0.045 | [3] 0.146 | [4] -0.084 | filanesib -0.062 | zotarolimus -0.001 | idasanutlin -0.061 | alisertib 0.1 | [5] 0.061 | gefitinib -0.011 | [6] 0.123 | lapatinib -0.057 | pictilisib 0.062

NRF1 isoform 4 (UniProt Q16656)
Sequence of UniProt Q16656 (Q16656 whole entry, looked up): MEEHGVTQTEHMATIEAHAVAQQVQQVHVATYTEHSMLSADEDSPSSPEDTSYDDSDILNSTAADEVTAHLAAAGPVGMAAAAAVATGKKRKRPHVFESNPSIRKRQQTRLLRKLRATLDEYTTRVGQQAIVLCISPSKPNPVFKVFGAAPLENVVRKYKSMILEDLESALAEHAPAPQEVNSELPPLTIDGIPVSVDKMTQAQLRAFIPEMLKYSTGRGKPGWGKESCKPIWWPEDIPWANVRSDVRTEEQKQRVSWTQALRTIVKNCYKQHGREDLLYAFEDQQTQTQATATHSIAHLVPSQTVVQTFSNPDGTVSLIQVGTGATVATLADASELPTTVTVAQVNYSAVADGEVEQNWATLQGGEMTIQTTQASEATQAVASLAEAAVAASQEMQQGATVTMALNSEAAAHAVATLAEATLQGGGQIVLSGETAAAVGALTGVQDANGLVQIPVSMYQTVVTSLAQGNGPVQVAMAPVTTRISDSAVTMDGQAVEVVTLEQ
active: defactinib -0.34
inactive: saracatinib 0.102 | sotrastaurin -0.045 | alvocidib -0.159 | Tubastatin A 0.015 | [1] -0.016 | rucaparib -0.11 | [2] -0.061 | encorafenib 0.036 | [3] 0.015 | [4] 0.048 | filanesib -0.054 | zotarolimus 0.098 | idasanutlin 0.03 | alisertib -0.077 | [5] -0.135 | gefitinib 0.03 | [6] 0.019 | lapatinib -0.078 | pictilisib 0.167

MPHOSPH10 (UniProt O00566)
Sequence of UniProt O00566 (O00566 whole entry, looked up): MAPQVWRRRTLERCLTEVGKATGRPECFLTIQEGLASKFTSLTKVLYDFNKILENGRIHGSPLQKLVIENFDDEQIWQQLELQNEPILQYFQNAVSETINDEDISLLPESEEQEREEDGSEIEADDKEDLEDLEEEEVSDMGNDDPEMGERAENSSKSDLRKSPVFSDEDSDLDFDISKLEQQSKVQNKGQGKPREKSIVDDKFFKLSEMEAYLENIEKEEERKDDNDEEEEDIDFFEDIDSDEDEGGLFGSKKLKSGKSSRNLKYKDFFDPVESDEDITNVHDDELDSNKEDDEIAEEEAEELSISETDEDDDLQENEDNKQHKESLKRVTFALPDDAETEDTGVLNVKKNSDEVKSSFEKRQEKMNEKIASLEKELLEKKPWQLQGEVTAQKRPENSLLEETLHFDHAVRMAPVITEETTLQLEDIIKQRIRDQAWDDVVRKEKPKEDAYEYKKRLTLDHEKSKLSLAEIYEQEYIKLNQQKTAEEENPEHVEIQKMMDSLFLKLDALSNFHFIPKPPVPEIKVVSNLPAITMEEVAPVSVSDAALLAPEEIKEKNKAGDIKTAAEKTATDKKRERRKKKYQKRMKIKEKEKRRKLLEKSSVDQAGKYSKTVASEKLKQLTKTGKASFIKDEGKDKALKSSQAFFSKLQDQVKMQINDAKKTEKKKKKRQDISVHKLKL
inactive: saracatinib -0.123 | sotrastaurin -0.061 | alvocidib 0.086 | Tubastatin A 0.098 | [1] -0.023 | defactinib 0.11 | rucaparib 0.229 | [2] -0.081 | encorafenib 0.214 | [3] 0.045 | [4] -0.139 | zotarolimus 0.053 | idasanutlin 0.271 | alisertib -0.061 | [5] -0.166 | gefitinib 0.026 | [6] -0.031 | lapatinib 0.174 | pictilisib -0.105
active: filanesib 0.561

MND1 (UniProt Q9BWT6)
Sequence of UniProt Q9BWT6 (Q9BWT6 whole entry, looked up): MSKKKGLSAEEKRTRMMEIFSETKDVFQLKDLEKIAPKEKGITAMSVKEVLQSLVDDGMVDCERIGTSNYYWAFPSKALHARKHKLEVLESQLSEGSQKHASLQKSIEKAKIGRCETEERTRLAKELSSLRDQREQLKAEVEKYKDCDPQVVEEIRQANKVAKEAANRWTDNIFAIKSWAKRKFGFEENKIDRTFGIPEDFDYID
inactive: saracatinib 0.006 | sotrastaurin 0.036 | alvocidib 0.011 | Tubastatin A -0.006 | [1] -0.029 | defactinib -0.021 | rucaparib 0.05 | [2] -0.059 | encorafenib -0.15 | [3] 0.023 | [4] -0.037 | filanesib -0.057 | zotarolimus -0.077 | idasanutlin 0.099 | alisertib 0.062 | [5] -0.235 | gefitinib -0.193 | [6] 0.03 | lapatinib -0.025 | pictilisib 0.032

MKNK1 (UniProt Q9BUB5)
Sequence of UniProt Q9BUB5 (Q9BUB5 whole entry, looked up): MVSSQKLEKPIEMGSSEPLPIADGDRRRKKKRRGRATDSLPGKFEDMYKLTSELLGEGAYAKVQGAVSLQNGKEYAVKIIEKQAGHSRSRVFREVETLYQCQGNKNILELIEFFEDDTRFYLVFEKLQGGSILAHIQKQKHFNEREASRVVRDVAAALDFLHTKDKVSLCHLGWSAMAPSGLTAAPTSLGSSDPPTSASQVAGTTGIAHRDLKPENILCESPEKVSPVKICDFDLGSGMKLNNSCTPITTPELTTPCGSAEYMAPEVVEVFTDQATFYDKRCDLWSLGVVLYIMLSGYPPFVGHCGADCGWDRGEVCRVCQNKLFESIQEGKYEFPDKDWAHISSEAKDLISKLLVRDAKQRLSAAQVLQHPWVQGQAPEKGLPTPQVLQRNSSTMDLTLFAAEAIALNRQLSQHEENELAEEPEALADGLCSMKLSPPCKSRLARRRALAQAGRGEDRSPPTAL
active: gefitinib 0.525
inactive: saracatinib 0.049 | sotrastaurin -0.088 | alvocidib -0.06 | Tubastatin A 0.037 | [1] 0.038 | defactinib -0.102 | rucaparib 0.099 | [2] 0.051 | encorafenib 0.018 | [3] -0.053 | [4] 0.021 | filanesib -0.108 | zotarolimus -0.022 | idasanutlin -0.075 | alisertib 0.008 | [5] -0.021 | [6] -0.073 | lapatinib 0.015 | pictilisib -0.058

NOSIP (UniProt Q9Y314)
inactive: saracatinib -0.045 | sotrastaurin -0.28 | alvocidib -0.098 | Tubastatin A 0.199 | [1] 0.05 | defactinib -0.199 | rucaparib 0.003 | [2] -0.106 | encorafenib 0.181 | [3] -0.182 | [4] -0.069 | filanesib 0.143 | zotarolimus -0.018 | idasanutlin 0.029 | alisertib 0.166 | [5] 0.174 | gefitinib 0.156 | [6] -0.053 | lapatinib -0.046 | pictilisib -0.067

NOP56 (UniProt O00567)
inactive: saracatinib -0.034 | sotrastaurin 0.018 | alvocidib 0.104 | Tubastatin A -0.01 | [1] -0.067 | defactinib 0.375 | rucaparib 0.233 | [2] -0.028 | encorafenib 0.057 | [3] 0.007 | [4] -0.083 | zotarolimus 0.136 | idasanutlin 0.345 | alisertib 0.007 | [5] 0.045 | gefitinib -0.046 | [6] -0.078 | lapatinib 0.098 | pictilisib 0.013
active: filanesib 0.605

MKRN2 (UniProt Q9H000)
Sequence of UniProt Q9H000 (Q9H000 whole entry, looked up): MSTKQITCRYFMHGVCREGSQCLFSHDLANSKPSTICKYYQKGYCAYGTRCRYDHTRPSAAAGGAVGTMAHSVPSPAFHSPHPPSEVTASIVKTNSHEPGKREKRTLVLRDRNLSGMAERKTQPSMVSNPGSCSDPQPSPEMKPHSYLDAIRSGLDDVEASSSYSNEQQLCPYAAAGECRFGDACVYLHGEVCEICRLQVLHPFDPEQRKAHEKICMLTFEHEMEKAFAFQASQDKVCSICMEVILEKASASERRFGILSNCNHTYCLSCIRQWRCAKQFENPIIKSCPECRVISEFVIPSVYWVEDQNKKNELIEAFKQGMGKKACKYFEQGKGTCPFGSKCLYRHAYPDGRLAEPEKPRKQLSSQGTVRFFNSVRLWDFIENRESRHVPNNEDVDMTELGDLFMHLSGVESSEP
inactive: saracatinib -0.203 | sotrastaurin -0.024 | alvocidib -0.002 | Tubastatin A 0.177 | [1] -0.08 | defactinib -0.049 | rucaparib 0.258 | [2] 0.007 | encorafenib 0.109 | [3] -0.005 | [4] 0.024 | filanesib 0.137 | zotarolimus -0.035 | idasanutlin 0.147 | alisertib -0.009 | [5] 0.101 | gefitinib -0.099 | [6] -0.079 | lapatinib -0.027 | pictilisib 0.03

MRPS2 (UniProt Q9Y399)
inactive: saracatinib -0.243 | sotrastaurin -0.145 | alvocidib 0.005 | Tubastatin A 0.036 | [1] -0.021 | defactinib 0.034 | rucaparib 0.104 | [2] 0.035 | encorafenib 0.084 | [3] -0.088 | [4] -0.052 | filanesib -0.05 | zotarolimus -0.02 | idasanutlin -0.054 | alisertib -0.19 | [5] 0.005 | gefitinib -0.036 | [6] 0.006 | lapatinib 0.071 | pictilisib -0.015

Reference: the supplement of paper PMC10849652
